# Shown are actives, neighbours in structure and some others; about 5.4% of the full set was active somewhere.
# Sm TGR inh – inhibitors of Schistosoma mansoni thioredoxin glutathione reductase | purified TGR, DTNB reduction, TNB absorbance 405 nm | AID 485364 | Q962Y6 | 360,000 compounds, 3% hits | Potency, µM (titrated, usually from 114 µM), for inactives: top-dose activity change, negative = inhibition, actives largely listed as inhibitors; active means well fitted inhibition curve with a large enough effect; inconclusive means small, poorly fitted or top-dose-only effect; inactive means no such curve, though single readings can be large or run the other way; further: nearly all actives have a fitted effect of over 60% in size
#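 TGR 20 nM + NADPH 100 uM (dispensed conc.), cpd preinc 15 min RT; start with NADPH (500 uM addition) then DTNB (15 mM addition). Kinetic TNB absorbance, 405 nm filter. Four-parameter Hill fit across titration.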
# VACV Venus inh – vaccinia inhibition (Venus reporter); 330,000 compounds, 0.46% hits; AID 720580; Vaccinia virus Venus reporter expression, fluorescence; Potency, µM (top dose mostly 36.5 µM), for inactives: top-dose activity change, negative = inhibition, hits mostly inhibitors; calls by dose curve; tested in A549 cells; further: nearly all actives have a fitted effect of over 30% in size
# MARV entry inh – inhibitors of Marburg virus binding or cell entry; 300,000 compounds, 1.8% hits; Potency, µM (series often up to 37.8 µM), for the others: at the top dose activity change, negative = inhibition, hits mostly inhibitors; Marburg virus pseudotyped entry inhibition, cell reporter; AID 540276; calls by dose curve; tested in HEK293 cells
# Lassa entry inh – blocks Lassa virus binding to or entry into cells | Lassa virus pseudotype entry inhibition, cell reporter | Potency, µM (titrated, usually from 37.9 µM), without a hit: top-dose activity change, negative = inhibition, hits mostly inhibitors | 300,000 compounds, 1.2% hits; calls by dose curve; tested in HEK293 cells; further: nearly all actives have a fitted effect of over 50% in size
# FMDV inh – antivirals against foot and mouth disease virus | FMDV antiviral cell-based qHTS | Potency, µM (series often up to 57.9 µM), without a hit: top-dose activity change, negative = inhibition, most hits filed as inhibitors | 410,000 compounds, 1.2% hits | AID 1159524; calls by dose curve; tested in HEK293T cells; further: read-out not given here; nearly all actives have a fitted effect of over 45% in size
# VACV mCherry inh – inhibitors of vaccinia virus infection (mCherry reporter signal). Vaccinia virus mCherry reporter infection, fluorescence. Potency, µM (highest dose often 36.5 µM), for the others: top-dose activity change, negative = inhibition, actives largely listed as inhibitors. 310,000 compounds, 0.63% hits. AID 720579; calls by dose curve; tested in A549 cells; further: nearly all actives have a fitted effect of over 35% in size
# * = called active by the depositor; i = inactive; ? = inconclusive; . = no result given; [ ] = dose if it differs, or a comment. On the % scale 0 is the no-effect control and ±100 the full control effect; potency means the concentration at half of the fitted maximal effect.
SMILES,Sm TGR inh,VACV Venus inh,MARV entry inh,Lassa entry inh,FMDV inh,VACV mCherry inh
COCCCn1c(-c2ccc(S(=O)(=O)N3CCOCC3)cc2)csc1=Nc1ccccc1,1%,?,27%,-3%[46.1 µM],11µM*,-5%
CCCCCCCCCCCCCCCC[n+]1ccc(/C=N/O)cc1,-19%,10µM*,4.5µM*,6.5µM*,?,11µM*
COc1ccc2cc3cc(C(=O)NCCN4CCN(c5ccccc5F)CC4)oc3nc2c1,2%,-8%,13µM*,?,18µM*,-16%
Cc1cc(C(=O)OCC(=O)Nc2ccccc2F)c(C)o1,7%,-19%,13%[46.1 µM],16%,49%,-8%
O=C(NN1C(=O)/C(=C/c2cc([N+](=O)[O-])ccc2O)SC1=S)c1ccccc1O,35µM*,.,.,.,.,.
COc1ccc(OC)c(/C=N/NC(=O)CCN2CCN(C(c3ccccc3)c3ccccc3)CC2)c1,-2%,?,10µM*,?,0%,?
COc1ccccc1/C=C1/C(=O)ON=C1C,-13%,.,.,.,-19%,.
O=C(Nc1ncc([N+](=O)[O-])s1)c1cccs1,-21%,-16%,.,.,?,-4%
CCN1CCN(C(c2ccccn2)c2c(NC(=O)c3ccccc3)sc(C)c2C)CC1 (centres undefined),-11%,-20%,10µM*,?,?,?
COc1ccc(CN2C(=O)C(NC(=O)c3ccccc3C)(C(F)(F)F)N=C2c2ccccc2)cc1 (centres undefined),-3%,-2%,?,?,-23%,-4%
COc1ccc(-n2cc(C(=O)NC(C)c3ccccc3)c3ccccc3c2=O)cc1 (centres undefined),-16%,-11%,.,-1%[46.1 µM],-4%,-13%
COc1ccc(NC(=O)c2c(NC(=O)COc3ccccc3)sc3c2CCC(C)C3)cc1 (centres undefined),-8%,-10%[7.34 µM],?,12%[46.1 µM],-15%,-8%[7.34 µM]
COc1ccc(OCC(=O)Nc2ccc(N3CCN(C(=O)c4ccccc4)CC3)c(Cl)c2)cc1,-8%,?,?,?,11µM*,?
Cc1ccc(Nc2cc(C)nc(NCc3ccccc3)n2)cc1,-10%,?,8.2µM*,26µM*,-28%,?
O=c1[nH]c(Nc2nc3ccccc3o2)nc2c1CCCC2,15%,?,6.5µM*,5.2µM*,.,?
CC[C@H](CO)NC(=O)[C@H]1C=C2c3cccc4[nH]cc(c34)C[C@H]2N(C)C1,.,.,-42%,.,.,.
CN(CC(=O)Nc1nc2ccccc2s1)S(=O)(=O)c1ccc(Br)cc1,-3%,-14%,-12%,-14%[14.3 µM],35µM*,i
CC(=O)c1ccc(Nc2cc(C)nc3c(C)cccc23)cc1,10%,.,.,.,43%,.
Oc1ccc(/C=N/Nc2nc(-c3ccc(Cl)cc3)cc(C(F)(F)F)n2)cc1,3%,11µM*,11µM*,?,25µM*,11µM*
Cc1ccc(CNC(=O)C2CCN(S(=O)(=O)c3c(C)noc3/C=C/c3cccs3)CC2)cc1,18%,-4%,4%[46.1 µM],16%[46.1 µM],-22%,-9%
CC[N+](CC)(CC)c1ccc(/C=C/c2ccc3ccccc3n2)cc1,.,i,.,.,.,i
Cc1cccc(/C=N/Nc2ccc3ccccc3n2)c1,0%,-11%,.,.,6.3µM*,?
Oc1[nH]c2ccccc2c1N=Nc1nc(Nc2ccccc2)nc(N2CCOCC2)n1,-3%,.,.,.,?,.
CC(=O)Nc1ccc(S(=O)(=O)N2CCC(NC(=O)C(Cc3cccc(F)c3)NC(C)=O)CC2)cc1 (centres undefined),45µM*,-7%,8%[46.1 µM],-3%[46.1 µM],0%,-22%
COc1cc(C(=S)N2CCOCC2)ccc1OS(=O)(=O)c1ccc(NC(C)=O)cc1,-5%,-1%,?,?,13µM*,i
SMILES,Sm TGR inh,VACV Venus inh,MARV entry inh,Lassa entry inh,FMDV inh,VACV mCherry inh
Cc1ccc(N2C(=O)CS(=O)C(c3ccccc3)C2=O)cc1C (centres undefined),1.1µM*,-10%,?,-2%,45%,-4%
COc1ccc(OCCSc2nnc(C)n2-c2ccccc2)cc1,-1%,.,?,9.2µM*,-16%,.
COc1ccc(-c2nc(C)c(CCNC(=O)c3ccccc3Br)s2)cc1OC,0%,-1%[7.34 µM],.,-3%[46.1 µM],16%,-8%[7.34 µM]
COc1cccc(Cc2nc3ccccc3nc2SCC(=O)N2CCCCC2C)c1 (centres undefined),9%,3%,.,11µM*,-4%,-8%
CCOc1ccc(C(=O)Nc2cc(NC(=O)c3ccc(OCC)c(Cl)c3)cc(C(=O)O)c2)cc1Cl,.,-2%,9%[46.1 µM],-5%[46.1 µM],-4%,-11%
CCCS(=O)(=O)c1nc(S(=O)(=O)c2ccc(C)cc2)c(N2CCCC2)s1,-2%,-20%,?,-7%,4%,.
CC(=O)N(C1=C(N)C(=O)c2ccccc2C1=O)C(C)C,7.1µM*,-21%,-20%[46.1 µM],5%[46.1 µM],18%,-19%
Cc1ccc(NCCC(=O)c2cccs2)cc1,1.3µM*,.,.,.,9%,.
COC(=O)/C=C1/N/C(=N\c2nc(C)cc(C)n2)N(c2cccc(C)c2)C1=O,3%,-11%,-2%,?,28µM*,-19%
O=C(Cn1c(=O)c2cccn2c2cccnc21)NCc1cccc(F)c1,2%,-5%,.,22%[46.1 µM],-7%,-2%
COc1ccc(OC)c(CN2CCOc3ccc(C(O)c4cccnc4)cc3C2)c1 (centres undefined),.,-13%,.,.,-4%,-22%
COc1cccc(-c2nc3c(c(SCC(=O)N4CCOCC4)n2)Cc2c(CO)cnc(C)c2O3)c1,?,2%[7.34 µM],.,.,-8%,-14%[7.34 µM]
CCn1c(=NC(=O)CS(=O)(=O)c2ccc(F)cc2)sc2cccc(OC)c21,-1%,-19%,?,-36%,?,-10%
COc1ccc(CN2CCOc3ccc(C(O)c4cccnc4)cc3C2)c(F)c1 (centres undefined),.,-9%,.,.,-30%,-14%
Cc1cc(/C=C/c2ccnc3ccccc23)ccc1N(C)C,.,-16%,.,.,.,-4%
COc1ccc2[nH]cc(/C=N/NS(=O)(=O)c3ccc(C)cc3)c2c1,1%,.,.,.,-21%,.
COc1ccc(S(=O)(=O)NCCc2sc(-c3cccnc3)nc2C)cc1,-26%,0%,.,-7%[46.1 µM],38%,4%
CC1NC(=O)NC1CCCCCC(=O)NCCc1ccccc1 (centres undefined),32µM*,1%,21%,?,.,-21%
Cc1ccc(-c2nc3c(C)cccn3c2Nc2ccccc2C)s1,8.9µM*,-10%,-22%[46.1 µM],21%[46.1 µM],-13%,-15%
CCOC(=O)c1[nH]c(C)c(/C(O)=C2\C(=O)C(=O)N(CCN(C)C)C2c2ccc(C)o2)c1C (centres undefined),28µM*,.,-12%,-16%,-9%,.
CC(=O)OCC1=C(C(=O)O)N2C(=O)C(NC(=O)C(C)Cn3nc(C)c(Cl)c3C)C2SC1 (centres undefined),28µM*,.,.,.,-19%,.

# Screening data from PubChem BioAssay.
